# Measurements published in PubChem BioAssay (Tox21).
# Inconclusive results are not listed. The source made the active and inactive calls. Calls follow the shape of the dose curve; as a rule, active = well fitted cell-killing curve with a large enough effect in the repeat runs; inconclusive = weak or mixed curves, or effect the other way; inactive = flat fitted curve, though single readings scatter.
# Test: qHTS assay to identify small molecule agonists of the estrogen receptor beta (ER-beta) signaling pathway - cell viability counter screen (AID 1259380); also: nearly all actives have a fitted effect of over 30% in size
# Conditions: ER-beta-bla HEK293T viability, CellTiter-Glo luminescence, 16 h; series mostly up to 92.4 µM; activity change, negative = cytotoxicity: at the top concentration
# Excerpt: National Center for Advancing Translational Sciences [NCATS]
# NIH Chemical Genomics Center [NCGC]
# U.S. Environmental Protection Agency [EPA]
# National Institutes of Environmental Health Sciences [NIEHS]
# National Toxicology Program [NTP]
# U.S. Food and Drug Administration [FDA]
# Estrogen receptor (ER), a nuclear hormone receptor, plays an important role in development, metabolic homeostasis and reproduction. Two subtypes of ER, ER-alpha and ER-beta, have similar expression patterns with some uniqueness in both types. Endocrine disrupting chemicals (EDCs) and their interactions with steroid hormone receptors like ER causes disruption of normal endocrine function. To identify the compounds that activate ER signaling, an ER beta-UAS-bla GripTite cell line (Life Technologies, Madison, WI, USA) containing a beta-lactamase reporter gene under the control of an UAS response element was used to screen Tox21 10K compound library. The cytotoxicity of the Tox21 compound library against the ER-beta-bla cell line was tested in parallel by measuring the cell viability using CellTiter-Glo assay in the same wells.
# Tox21 Assay Protocol Summary:
# ER-beta-UAS-bla HEK293T cells were dispensed at 2,000 cells/5 uL of assay medium containing 2% charcoal stripped FBS per well into black wall/clear-bottom 1536-well plates using a Multidrop Combi (ThermoFisher Scientific, Waltham, MA) dispenser. After the assay plates were incubated at a 37C and 5% CO2 for 6 hr, 23 nL of compounds dissolved in DMSO, positive controls or DMSO only was transferred to the assay plate by a Pintool station (Kalypsys, San Diego, CA). The plates were incubated at 37C and 5% CO2 for 16 hr. Then 1 uL of LiveBLAzerTM B/G FRET substrate was added using a BioRAPTR FRD (Flying Reagent Dispenser, Aurora Discovery, San Diego, CA) and then the plates were incubated at room temperature for 2 hours, and fluorescence intensity was measured by an Envision plate reader (PerkinElmer, Shelton, CT). For cell viability readout that measures cytotoxicity, 4 uL/well of CellTiter-Glo reagent was added into the assay plates using a FRD. After 30 min incubation at room temperature, the luminescence intensity in the plates was measured using a ViewLux (PerkinElmer) plate reader.
# % is scaled to controls: 0 for no effect and ±100 for the full control effect; potency is read from the fitted curve at half-maximal effect.
Structure (SMILES),"activity change, negative = cytotoxicity",Potency
CCCc1ncc(C(=O)O)s1,5.41% [at 42.5 µM] (inactive),–
CC(=O)Nc1ccc(OCCOCCOc2ccc(NC(C)=O)cc2)cc1,5.64% [at 42.5 µM] (inactive),–
C[C@@H]1NC(=O)[C@@H](N)CNC(=O)[C@H](C2CCNC(N)=N2)NC(=O)/C(=C/NC(N)=O)NC(=O)[C@H](CNC(=O)C[C@@H](N)CCCN)NC1=O (stereo not given in full),11.9% [at 0.349 µM] (inactive),–
N#Cc1ccccc1C#N,5.54% (inactive),–
BrCCOc1ccccc1,0.201% (inactive),–
CCN(CC)CC(=O)Oc1ccc(NC(C)=O)cc1,4.42% [at 42.5 µM] (inactive),–
COC(=O)c1ccc(NC(C)=O)cc1OC,-0.1% [at 42.5 µM] (inactive),–
C=CCOC(=O)CCCCCCCC,9.01% (inactive),–
CCCCc1ccc(Cl)cc1,11.1% (inactive),–
N[C@H]1C(O)O[C@H](CO)[C@@H](O)[C@@H]1O (stereo not given in full),0.688% [at 42.5 µM] (inactive),–
Cc1ccc(N)nc1,4.75% (inactive),–
C[C@]12C=CC(=O)C=C1[C@@H](F)C[C@@H]1[C@@H]2[C@@H](O)C[C@@]2(C)[C@H]1CC[C@]2(O)C(=O)CO,4.6% [at 42.5 µM] (inactive),–
CC(CC(=O)Cl)CC(C)(C)C (stereo not given),2.6% (inactive),–
CC(C)C[P+](C)(CC(C)C)CC(C)C,-5.82% (inactive),–
Cc1ccc(O)c(C(=O)c2ccccc2)c1,-6.5% (inactive),–
CN(C)c1ccncc1,-0.944% (inactive),–
Cc1nc2ccc(Cl)cc2[nH]1,7.2% (inactive),–
Cc1cc(O)c(Cl)cc1C,-0.413% (inactive),–
O=C(OOC(=O)c1ccccc1)c1ccccc1,-1.82% [at 42.5 µM] (inactive),–
CC(C)OCCO,4.84% (inactive),–

Structure (SMILES),"activity change, negative = cytotoxicity",Potency
CC(C)(C)OC(=O)c1ccccc1C(=O)O,-0.115% (inactive),–
CCCCCCCCS(=O)(=O)O,8.53% (inactive),–
CC1(C)CC(N)CC(C)(C)N1,9.97% (inactive),–
CC(C)OC(=O)C(C(=O)OC(C)C)=C1SC=CS1,–,18.8 µM (active)
CC(C)(C)c1ccc(C(=O)CCCCl)cc1,-0.404% [at 42.5 µM] (inactive),–
C[Si](C)(C)O[Si](O)(O)O,5.79% (inactive),–
CN1C(CCl)Nc2cc(Cl)c(S(N)(=O)=O)cc2S1(=O)=O (stereo not given),11.1% [at 42.5 µM] (inactive),–
Cc1ccc(S(=O)(=O)NC(=O)NN2CC3CCCC3C2)cc1 (stereo not given),1.22% [at 42.5 µM] (inactive),–
NNC(=O)OCc1ccccc1,-0.531% (inactive),–
CC1=C(O)C(=O)CO1,1.14% (inactive),–
O=c1c(O)c(O)c1=O,2.26% (inactive),–
CCOC(=O)CN1CCCC1=O,5.66% [at 42.5 µM] (inactive),–
O=C(O)Cc1ccccc1Oc1ccc(Cl)cc1Cl,4.14% [at 42.5 µM] (inactive),–
Cc1cc(N)no1,3.29% (inactive),–
C=CCCCCCCCCCCCCCC,1.12% [at 19 µM] (inactive),–
Cc1ccc2cccnc2c1,-0.588% (inactive),–
NNC(=O)CCCCC(=O)NN,-0.654% (inactive),–
CC(C)(C)OC=O,0.791% (inactive),–
C[C@@H]1CCC[C@H](C)N1CCCC(O)(c1ccccc1)c1ccccn1 (stereo not given in full),1.1% [at 42.5 µM] (inactive),–
CCCCNCC,1.06% (inactive),–
